Pf growth 48h: P. falciparum growth inhibition at 48 hours (one generation); P. falciparum luciferase growth in erythrocytes, 48 h; AID 504832; hit rate 5.9% among 310,000; Potency, µM (series often up to 28.7 µM), most hits filed as inhibitors
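A one-generation exposure of luciferase-tagged malaria parasites in RPMI 1640/Albumax erythrocyte culture, 37 C and 5% CO2. Inhibition is inferred from decreased luminescence after adding detection reagent.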
Pf growth 96h: inhibits malaria parasite growth, 96 h; hit rate 6.9% among 320,000; Potency, µM (doses to about 28.7 µM), usual class: inhibitors; P. falciparum luciferase reporter growth, 96 h; AID 504834
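Cell-based qHTS: luciferase-tagged P. falciparum in erythrocytes (2% hematocrit, 0.05% parasitemia final) incubated with compounds for 96 hours, 37 C, 5% CO2; luciferase detection reagent then added and luminescence measured.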
Vaccinia Venus: vaccinia inhibition (Venus reporter) | Potency, µM (doses to about 36.5 µM), most hits filed as inhibitors | hit rate 0.46% among 330,000 | Vaccinia virus Venus reporter expression, fluorescence; calls by dose curve; tested in A549 cells; note: nearly all actives have a fitted effect of over 30% in size
Vaccinia mCherry: inhibitors of vaccinia virus infection (mCherry reporter signal) | Vaccinia virus mCherry reporter infection, fluorescence | hit rate 0.63% among 310,000 | Potency, µM (doses to about 36.5 µM), hits mostly inhibitors; calls by dose curve; tested in A549 cells; note: nearly all actives have a fitted effect of over 35% in size
AMA1 RON2 block: AMA1-RON2 (P. falciparum) interaction inhibition; AlphaScreen AMA1-biotinylated RON2 peptide binding; Potency, µM (series often up to 58.2 µM), hits mostly inhibitors; hit rate 0.2% among 360,000; AID 720542; note: nearly all actives have a fitted effect of over 45% in size
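AMA1 (3D7) with his tag at 25 nM final met compounds first, then biotinylated RON2 peptide at 25 nM; detection used donor plus acceptor beads, 10 µg/mL apiece, read by AlphaScreen after 30 min at room temperature.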
A number is an active result; 0 = inactive; ? = inconclusive; - = no result shown; ! = not active in a repeat; [ ] = remark or other dose. Sampled rows, rich in hits. Any-hit rate of the full collection: about 8.7%. Unless noted, calls come from the whole dose curve; as a rule, active = well fitted curve in the direction sought with a large enough effect; inconclusive = small, poorly fitted or top-dose-only effect, or another doubt; inactive = no such curve, though single readings can be large; an effect the other way counts as inactive or inconclusive.

SMILES | Pf growth 48h | Pf growth 96h | Vaccinia Venus | Vaccinia mCherry | AMA1 RON2 block
CCOC(=O)C1=CCN(S(=O)(=O)c2ccc(F)cc2)C1c1ccc(C)cc1 (centres undefined) | - | - | 0 | 0 | 0
C[C@H]1CCC/C=C/[C@@H]2C[C@H](O)C[C@H]2[C@H](O)/C=C/C(=O)O1 | 2.08µM | 2.94µM | ? | ? | 0
CCOC(=O)C1=CCN(S(=O)(=O)c2ccc(F)cc2)C1c1ccc(Cl)c(Cl)c1 (centres undefined) | - | - | 13µM | 7.9µM | 0
CCCN(CC(=O)Nc1ccccc1C)C(=O)C1CCN(c2ncnc3sc(C)c(C)c23)CC1 | ? | 7.38µM | ? | 0 | 0
COc1ccc(-c2cc(C(F)(F)F)n3nc(C(=O)Nc4sc5c(c4C(=O)OC(C)C)CCC(C)C5)cc3n2)cc1 (centres undefined) | - | - | 0 | 0 | -
Cc1ccc(OP(N)(=O)Oc2ccc(C)cc2)cc1 | ? | 5.86µM | 0 | 0 | 0
O=C(Nc1ccccn1)C12CC3CC(CC(C3)C1)C2 | 13.1µM | - | - | - | 0
COc1cc([C@@H]2c3cc4c(cc3[C@@H](OC)[C@H]3COC(=O)[C@H]23)OCO4)cc(OC)c1O | 10µM | 12µM | 0 | 0 | 0
CC(C)NC(=O)c1cnc2sc(N3CCCCCC3)nn2c1=O | - | - | 0 | 0 | -
CC(=O)c1cccc(NC(=O)CCCSc2nc(-c3ccco3)cc(C(F)(F)F)n2)c1 | - | - | 0 | 0 | -
O=C(NC1CC1)C1CCN(c2ccc(S(=O)(=O)N3CCOCC3)cc2)CC1 | 4.15µM | 0 | 0 | 0 | 0
CN1C(=O)N(C)C2(c3ccccc3)NC(=O)NC12c1ccccc1 (centres undefined) | 0 | ? | 0 | - | 0
CCc1ccc(-n2cc(-c3ccc(F)cc3)[n+]3c2SCCC3)cc1 | 1.47µM | ? | 0 | 0 | 0
O=C(NNC(=O)c1ccccc1[N+](=O)[O-])c1ccccc1[N+](=O)[O-] | 0 | 7.4µM | 0 | 0 | 0
COc1ccc(CC(=O)N2CCc3ccccc3C2)cc1 | 0 | 8.28µM | - | - | 0
COc1cc(C2c3cc4c(cc3OC(NNC(N)=S)C2C)OCO4)cc(OC)c1OC (centres undefined) | - | - | ? | 2.8µM | 0
O=C(NCCc1ccccc1)c1oc2ccccc2c1COc1ccccc1 | ? | 13µM | 0 | 0 | 0
c1ccc(-c2ccc(C(c3ccccc3)n3ccnc3)cc2)cc1 (centres undefined) | 2.08µM | 4.78µM | 0 | 0 | 0
CSc1ccccc1NC(=O)c1ccc(N2CC3CC(C2)c2cccc(=O)n2C3)c(NC(=O)c2ccncc2)c1 (centres undefined) | 9.28µM | ? | - | - | 0
COc1ccc(-c2noc(-c3ccc(N4CCC(C)CC4)c([N+](=O)[O-])c3)n2)cc1OC | - | - | 0 | 0 | -
Cc1nn2c(=O)cc(COC(=O)Cc3ccccc3)nc2s1 | - | - | 0 | 0 | -
CN(Cc1ccon1)C(=O)c1cnn(-c2nccc(-c3ccc4c(c3)OCO4)n2)c1C1CC1 | - | - | 0 | 0 | -
COc1ccc(-c2c3c(=O)n(C)c(=O)n(C)c3c3n2-c2ccccc2NC3c2ccco2)cc1 (centres undefined) | - | - | 0 | 0 | -
CCCN(CC(=O)Nc1ccccc1C)C(=O)C1CCN(S(=O)(=O)c2ccc(C)c(C)c2)CC1 | - | - | ? | 0 | 0
O=C(c1ccco1)N1CCN(c2nc3c(F)cc(F)cc3s2)CC1 | - | - | 0[7.34 µM] | 0[7.34 µM] | -
SMILES | Pf growth 48h | Pf growth 96h | Vaccinia Venus | Vaccinia mCherry | AMA1 RON2 block
O=C(C1CC1)N(Cc1nc2ccccc2c(=O)[nH]1)Cc1cccs1 | 1.85µM | 0 | 0 | 0 | 0
CC(C)(C)C(=O)N(Cc1nc2ccccc2c(=O)[nH]1)Cc1cccs1 | 0 | 11.7µM | 0 | 0 | 0
Cc1c(C(=O)N(Cc2ccc(Cl)cc2)CC2CCCO2)oc2ccc(F)cc12 (centres undefined) | - | - | 0 | 0 | -
Cc1nc(Nc2ccc(F)cc2)[nH]c(=O)c1CCC(C)C | 5.9µM | - | ? | ? | 0
CCOC(=O)c1nnn(-c2nn3nnnc3c3ccccc23)c1C | 0.93µM | 0 | ? | 8.9µM | 0
COc1cccc2c1Oc1cc([N+](=O)[O-])cc(N(C)C(C)=O)c1C=C2 | 0 | 0 | 0 | 7.1µM | 0
COc1cccc(-c2nc3cc(SC)ccc3cc2CN(C(=O)c2sccc2C)C2CC2)c1 | - | - | 0 | 0 | -
COc1ccc(NC(=O)Oc2ccccc2)cc1Cl | 0 | 14.7µM | 0 | 0 | 0
COc1cccc(NC(=O)CSc2nccn2-c2cccc(OC)c2)c1 | 0 | 11.7µM | 0 | - | 0
COc1ccc(CCNCc2cccn2C)cc1 | 0 | 1.47µM | - | - | 0
COc1cccc(NC(=O)[C@H](CC(C)C)NC(=O)N2CCn3c2nc2ccccc23)c1 | ? | 5.86µM | - | - | 0
COc1ccccc1C(=O)N/C(=C\c1ccccc1)C(=O)NC(C)C(=O)O (centres undefined) | 0 | 9.3µM | 0 | 0 | 0
COc1cccc(CNC(=O)c2ccc3c(c2)sc2nc(-c4ccccc4)cn23)c1OC | - | - | 0 | 0 | -
CCC(=O)c1ccc(OC(=O)N(C)c2ccccc2)cc1 | 0 | 0 | 0 | 0 | 0
N/C(Cc1ccc(Cl)c(Cl)c1)=N\OC(=O)c1ccc(Br)o1 | 14.7µM | 14.7µM | 0[7.34 µM] | 0[7.34 µM] | 0
Cc1ccc(/C(N)=N/OC(=O)c2ccc3c(c2)OCO3)cc1 | ? | 5.86µM | 0 | 0 | 0
COc1ccc(C(=O)NNC(=O)c2ccccc2[N+](=O)[O-])cc1 | 0 | 13µM | 0 | 0 | 0
Fc1ccccc1CCNCc1ccccc1 | 0 | 0 | 0 | 0 | 0
O=C(Nc1ccc(Cl)cc1)N(Cc1nc2ccccc2c(=O)[nH]1)Cc1cccs1 | 14.7µM | 3.29µM | 0 | 0 | 0
COc1ccc(C(=O)/C=C/c2cn(CC(O)CN3CCc4ccccc43)c3ccccc23)cc1 (centres undefined) | - | - | 0 | 0 | -
O=C1CN(C(=O)C2CCCCC2)C(c2ccccc2)c2cc(F)ccc2N1 (centres undefined) | - | - | 0 | 0 | -
COc1cc([C@@H]2c3cc4c(cc3[C@H](O)[C@H]3COC(=O)[C@H]23)OCO4)cc(OC)c1OC | 15µM | 1.1µM | ? | ? | 0
CC(=O)N(C)c1cc([N+](=O)[O-])ccc1OCc1ccccc1 | - | - | 0 | 0 | 0
CCN1c2ccccc2N(C)C1(C)c1ccccc1 (centres undefined) | 2.62µM | 0 | 0 | 0 | 31.6µM
Cc1cccc(-n2c(N)cc(=O)nc2SCC(=O)Nc2ccc(F)cc2)c1C | - | - | 0 | 0 | -
SMILES | Pf growth 48h | Pf growth 96h | Vaccinia Venus | Vaccinia mCherry | AMA1 RON2 block
COc1cc([C@@H]2c3cc4c(cc3[C@@H](O)[C@@H](CO)[C@@H]2CO)OCO4)cc(OC)c1O[Si](C)(C)C(C)(C)C | 9.3µM | ? | - | - | -
CCCN(CC(=O)Nc1ccccc1C)C(=O)C1CCN(S(=O)(=O)c2ccccc2C(F)(F)F)CC1 | 9.28µM | ? | 0 | 0 | 0
CN1c2ccccc2N(C)C1(C)c1ccccc1 | 2.33µM | 0 | 0 | 0 | ?
COc1cccc(CNC(=O)c2ccc3c(c2)nc2n3CCC(C)C2)c1OC (centres undefined) | - | - | 0 | 0 | -
COc1ccc(N(CC(=O)NC(C)c2ccccc2)S(=O)(=O)c2c(C)nn(C)c2C)cc1 (centres undefined) | - | - | 0 | 0 | -
Clc1ccc(-c2nc(NCCCN3CCOCC3)c3ccccc3n2)cc1 | ? | ? | ? | 0 | 0
COC(=O)NNC(=O)C12CC3CC(CC(C3)C1)C2 | 0 | 4.15µM | 0 | 0 | 0
Cc1cc(C(=O)COC(=O)c2ccc(O)cc2)c(C)n1CC1COc2ccccc2O1 (centres undefined) | ? | 13µM | 0 | 0 | 0
O=C(c1ccc2c3c(cccc13)CC2)C1CCCN(Cc2ccc(OCCO)cc2)C1 (centres undefined) | 6.57µM | 0 | - | - | 0
Cc1cc(C(=O)COC(=O)c2ccc3c(c2)OCO3)c(C)n1CC1CCCO1 (centres undefined) | 0 | 0 | 0 | 0 | 0
c1ccc(-c2ccc(-n3ccnc3)cc2)cc1 | ? | ? | 0 | 0 | 0
N=c1c(S(=O)(=O)c2ccccc2)cc2c(=O)n3ccccc3nc2n1C1CCCC1 | ? | 0 | 0 | 0 | 0

High-throughput results deposited in PubChem BioAssay by National Center for Advancing Translational Sciences (NCATS).
